# Measured values: PubChem BioAssay (NCI)
# Compounds without any hit were thinned out: in the full panel of roughly 79,000, 15% have a hit. Values without a mark were called inactive. Calls of active or inactive are those of the source. Rule as the data show it: active = growth inhibition above about 70%; inactive = the rest.
# How the values were obtained:
# [1] = NCI Yeast Anticancer Drug Screen. Data for the rad52 strain (AID 147);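 also: 0% = growth of vehicle-treated control cultures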; conditions: S. cerevisiae rad52 mutant growth inhibition, stronger effect = higher value
# Summary of the method: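 Genetically altered yeast (DNA damage repair defect) treated with compound; inhibition calculated relative to vehicle.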
# [2] = NCI Yeast Anticancer Drug Screen. Data for the wt1 strain (AID 149);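 also: 0% = growth of vehicle-treated wt1 cultures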; conditions: S. cerevisiae wt1 strain (SPY 50644) growth inhibition, stronger effect = higher value
# Summary of the method: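 Yeast wt1 strain exposed to compounds; growth inhibition measured relative to vehicle-treated controls.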
# [3] = NCI Yeast Anticancer Drug Screen. Data for the rad50EPP+ strain (AID 151);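 also: 0% = growth of vehicle-treated control cultures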; conditions: S. cerevisiae rad50 mutant strain, stronger effect = higher value
# Summary of the method: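 Strain rad50EPP+; compound exposure; % growth inhibition vs vehicle.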
# [4] = NCI Yeast Anticancer Drug Screen. Data for the mgt1 strain (AID 153); conditions: S. cerevisiae mgt1 mutant growth inhibition, stronger effect = higher value
# Summary of the method: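 Read-out: yeast growth inhibition vs vehicle control. Strain mgt1, drawn from a panel altered in DNA damage repair or cell cycle control.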
# [5] = NCI Yeast Anticancer Drug Screen. Data for the rad50 strain (AID 155);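 also: 0% = growth of vehicle-only cultures of the same strain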; conditions: S. cerevisiae rad50 strain growth inhibition, stronger effect = higher value
# Summary of the method: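 Yeast carrying a defined DNA repair defect were exposed to test compounds, and growth was compared with vehicle-treated controls to give percent inhibition.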
# [6] = NCI Yeast Anticancer Drug Screen. Data for the mec2-1 strain (AID 157); conditions: S. cerevisiae mec2-1 strain, stronger effect = higher value
# Summary of the method: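 Cells of the genetically defined mec2-1 yeast strain are incubated with test compound. Inhibition of growth is calculated against vehicle-treated controls.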
# [7] = NCI Yeast Anticancer Drug Screen. Data for the rad14 strain (AID 159);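 also: 0% = growth of vehicle-treated control cultures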; conditions: S. cerevisiae rad14 strain growth inhibition, stronger effect = higher value
# Summary of the method: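 Yeast cells carrying a defined DNA-repair defect were exposed to compounds, and growth inhibition was calculated relative to vehicle-treated control cultures.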
# [8] = NCI Yeast Anticancer Drug Screen. Data for the sgs1 mgt1 strain (AID 161);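 also: 0% = growth of cultures given vehicle only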; conditions: S. cerevisiae sgs1 mgt1 strain, stronger effect = higher value
# Summary of the method: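 Test agents were incubated with a DNA-repair-mutant yeast strain. Growth was then read and compared against vehicle-treated controls.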
# [9] = NCI Yeast Anticancer Drug Screen. Data for the cln2 rad14 strain (AID 165);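 also: 0% = growth equal to vehicle treated cultures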; conditions: S. cerevisiae cln2 rad14 strain, stronger effect = higher value
# Summary of the method: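 The screen exposed genetically defined yeast (cln2 rad14) to test compounds and scored growth inhibition relative to vehicle-treated controls.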
# [10] = NCI Yeast Anticancer Drug Screen. Data for the bub3 strain (AID 167); conditions: S. cerevisiae bub3 mutant strain, stronger effect = higher value
# Summary of the method: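 Compounds were applied to a genetically altered yeast strain carrying a cell-cycle control defect. Growth inhibition was scored against vehicle-treated controls.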
# [11] = NCI Yeast Anticancer Drug Screen. Data for the wt2 strain (AID 169);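 also: 0% = growth of vehicle-treated yeast cultures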; conditions: S. cerevisiae wt2 strain growth inhibition, stronger effect = higher value
# Summary of the method: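 Steps: yeast strain treated with compound; growth recorded; inhibition calculated relative to cultures given vehicle alone.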
# [12] = NCI Yeast Anticancer Drug Screen. Data for the mlh1 strain (AID 171);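 also: 0% = growth of vehicle-treated control cultures of the same strain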; conditions: S. cerevisiae mlh1 strain growth inhibition, stronger effect = higher value
# Summary of the method: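 Yeast screen: mutant strain plus compound, growth scored against vehicle control wells.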
# [13] = NCI Yeast Anticancer Drug Screen. Data for the sgs1 strain (AID 173);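 also: 0% = growth of vehicle-only control cultures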; conditions: S. cerevisiae sgs1 mutant, stronger effect = higher value
# Summary of the method: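 Inhibition of yeast growth served as the measure. The mutant strain was treated with each compound, and growth was normalised to cultures receiving vehicle alone.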
# [14] = NCI Yeast Anticancer Drug Screen. Data for the mlh1 rad18 strain (AID 175); conditions: S. cerevisiae mlh1 rad18 strain growth inhibition, stronger effect = higher value
# Summary of the method: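 Compound-treated yeast growth, normalised to vehicle controls. Strain bears defined DNA repair mutations.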
# [15] = at 5.0 µM (retest, dose inferred, filed as 0.5)
# [16] = at 50.0 µM (retest, dose inferred, filed as 5.0)
structure (smiles),measurement,setting,value
CCOC(=O)C#Cc1ccc([N+](=O)[O-])cc1,growth inhibition,[1]; at 1.2 µM,0%
same,growth inhibition,[1]; at 3.7 µM,-1%
same,growth inhibition,[1]; at 11.0 µM,-6%
same,growth inhibition,[1]; at 33.0 µM,3%
same,growth inhibition,[1]; at 100.0 µM,17%
same,growth inhibition,[2]; at 1.2 µM,2%
same,growth inhibition,[2]; at 3.7 µM,1%
same,growth inhibition,[2]; at 11.0 µM,3%
same,growth inhibition,[2]; at 33.0 µM,8%
same,growth inhibition,[2]; at 100.0 µM,25%
same,growth inhibition,[3]; at 1.2 µM,8%
same,growth inhibition,[3]; at 3.7 µM,4%
same,growth inhibition,[3]; at 11.0 µM,7%
same,growth inhibition,[3]; at 33.0 µM,23%
same,growth inhibition,[3]; at 100.0 µM,61%
same,growth inhibition,[4]; at 1.2 µM,1%
same,growth inhibition,[4]; at 3.7 µM,-4%
same,growth inhibition,[4]; at 11.0 µM,-6%
same,growth inhibition,[4]; at 33.0 µM,5%
same,growth inhibition,[4]; at 100.0 µM,12%
same,growth inhibition,[5]; at 1.2 µM,0%
same,growth inhibition,[5]; at 3.7 µM,4%
same,growth inhibition,[5]; [15],15%
same,growth inhibition,[5]; at 11.0 µM,3%
same,growth inhibition,[5]; at 33.0 µM,18%
same,growth inhibition,[5]; [16],50%
same,growth inhibition,[5]; at 50.0 µM,96% (active)
same,growth inhibition,[5]; at 100.0 µM,46%
same,growth inhibition,[6]; at 1.2 µM,4%
same,growth inhibition,[6]; at 3.7 µM,-5%
same,growth inhibition,[6]; [15],12%
same,growth inhibition,[6]; at 11.0 µM,7%
same,growth inhibition,[6]; at 33.0 µM,-1%
same,growth inhibition,[6]; [16],36%
same,growth inhibition,[6]; at 50.0 µM,95% (active)
same,growth inhibition,[6]; at 100.0 µM,6%
same,growth inhibition,[7]; at 1.2 µM,1%
same,growth inhibition,[7]; at 3.7 µM,-4%
same,growth inhibition,[7]; at 11.0 µM,4%
same,growth inhibition,[7]; at 33.0 µM,4%
same,growth inhibition,[7]; at 100.0 µM,5%
same,growth inhibition,[8]; [15],31%
same,growth inhibition,[8]; [16],72% (active)
same,growth inhibition,[8]; at 50.0 µM,50.5%
same,growth inhibition,[9]; [15],-43%
same,growth inhibition,[9]; [16],-7%
same,growth inhibition,[9]; at 50.0 µM,96.8% (active)
same,growth inhibition,[10]; at 1.2 µM,-10%
same,growth inhibition,[10]; at 3.7 µM,-24%
same,growth inhibition,[10]; [15],-10%
same,growth inhibition,[10]; at 11.0 µM,-1%
same,growth inhibition,[10]; at 33.0 µM,1%
same,growth inhibition,[10]; [16],28%
same,growth inhibition,[10]; at 50.0 µM,95.5% (active)
same,growth inhibition,[10]; at 100.0 µM,-8%
same,growth inhibition,[11]; at 1.2 µM,-1%
same,growth inhibition,[11]; at 3.7 µM,1%
same,growth inhibition,[11]; at 11.0 µM,4%
same,growth inhibition,[11]; at 33.0 µM,7%
same,growth inhibition,[11]; at 100.0 µM,11%
same,growth inhibition,[12]; at 1.2 µM,-4%
same,growth inhibition,[12]; at 3.7 µM,-3%
same,growth inhibition,[12]; at 11.0 µM,-10%
same,growth inhibition,[12]; at 33.0 µM,-21%
same,growth inhibition,[12]; at 100.0 µM,-5%
same,growth inhibition,[13]; at 1.2 µM,1%
same,growth inhibition,[13]; at 3.7 µM,0%
same,growth inhibition,[13]; at 11.0 µM,5%
same,growth inhibition,[13]; at 33.0 µM,6%
same,growth inhibition,[13]; at 100.0 µM,15%
same,growth inhibition,[14]; [15],-20%
same,growth inhibition,[14]; [16],63%
same,growth inhibition,[14]; at 50.0 µM,96.8% (active)
